Active and inactive are the calls of the source.

Assay [1] can be described thus: optical density shifts of acrAB sulA E. coli – strain DRC41, OD650, 48 h, E. coli filamentation inducer project, primary screen (AID 1152).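 Further: E. coli MC1000 strain DRC41 lacking acrAB efflux pump and sulA.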 The settings on record: higher = more signal, called active from +8 up or from −8 down.
Assay [2] is described as follows: probe aLefty1 binding on compound microarray – biochemical, small-molecule microarray, 635/667 nm fluorescence, primary screen (AID 1153).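 Further: score merges spot fluorescence with signal-to-noise ratio from the scanned slide images.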 As to conditions: higher = more signal.
The nature of assay [3]: plasmodial surface anion channel blockers, osmotic lysis – cell-based, P. falciparum Indochina, OD700, 1 h, primary screen (AID 1154). As to conditions: P. falciparum Indochina infected RBC osmotic lysis, higher = more signal, called active from +8 up or from −8 down.
The nature of assay [4]: plasmodial surface anion channel blockers, osmotic lysis – cell-based, P. falciparum Indochina, OD700, 2 h, primary screen (AID 1155).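 Further: lysis reports solute entry through the parasite surface anion channel PSAC.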 As to conditions: P. falciparum Indochina infected erythrocytes, higher = more signal, called active from +8 up or from −8 down.
The nature of assay [5]: changes in parasitized red cell lysis, either direction – P. falciparum Indochina, OD700, 3 h, PSAC antagonist project, primary screen (AID 1156). The settings on record: P. falciparum-infected erythrocytes, osmotic lysis, higher = more signal, called active from +8 up or from −8 down.
The nature of assay [6]: plasmodial surface anion channel blockers, osmotic lysis – cell-based, P. falciparum Indochina, OD700, 18 h, primary screen (AID 1157). The settings on record: P. falciparum Indochina infected erythrocytes, osmotic lysis OD700, 18 h; higher = more signal, called active from +8 up or from −8 down.
Assay [7] is described as follows: S6 kinase pathway phospho-S6 level changes – cell-based, A549, cytoblot, luminescence, serum-stimulated, primary screen (AID 1158).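 Further: serum-stimulated A549 lung adenocarcinoma cells; signal is phosphorylated S6 detected by cytoblot immunostaining with HRP secondary.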 As to conditions: 5 h, higher = more signal.
For assay [8], the target named is NADPH oxidase 2 (Homo sapiens) (UniProt P04839). The assay can be described thus: compounds shifting NOX2 Amplex Red fluorescence – cell-based, HEK293-NOX2, PMA-stimulated, NOX inhibitor project, primary screen (AID 1159). Further: test concentration not given here. As to conditions: 45 min, higher = more signal, called active from +8 up or from −8 down.
Sequence of NADPH oxidase 2 (Homo sapiens) (P04839 whole entry, looked up): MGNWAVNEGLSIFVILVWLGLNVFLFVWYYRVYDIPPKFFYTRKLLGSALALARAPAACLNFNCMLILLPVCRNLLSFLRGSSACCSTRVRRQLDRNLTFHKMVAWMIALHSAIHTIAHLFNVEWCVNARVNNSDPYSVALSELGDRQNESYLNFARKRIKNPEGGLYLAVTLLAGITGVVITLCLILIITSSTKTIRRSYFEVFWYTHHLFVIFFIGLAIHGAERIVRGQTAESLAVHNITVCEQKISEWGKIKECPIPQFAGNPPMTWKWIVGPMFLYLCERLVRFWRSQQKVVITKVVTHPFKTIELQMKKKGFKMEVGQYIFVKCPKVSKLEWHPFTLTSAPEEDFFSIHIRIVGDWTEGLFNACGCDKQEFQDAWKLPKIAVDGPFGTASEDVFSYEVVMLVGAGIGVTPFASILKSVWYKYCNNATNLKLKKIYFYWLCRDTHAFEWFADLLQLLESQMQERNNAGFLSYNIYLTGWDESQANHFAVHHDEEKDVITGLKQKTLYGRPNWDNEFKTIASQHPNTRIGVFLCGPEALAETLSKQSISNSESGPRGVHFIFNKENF
Assay [9] concerns the target NADPH oxidase 4 (Homo sapiens) (UniProt Q9NPH5). The assay can be described thus: compounds shifting NOX4 Amplex Red fluorescence – cell-based, HEK293-NOX4, tetracycline-induced, NOX inhibitor project, primary screen (AID 1160). As to conditions: HEK293-NOX4, Amplex Red H2O2 fluorescence, 45 min; higher = more signal, called active from +8 up or from −8 down.
For assay [10], the target named is NADPH oxidase 5 (Homo sapiens) (UniProt Q96PH1). The assay can be described thus: compounds shifting NOX5 Amplex Red fluorescence – cell-based, HEK293-NOX5, NOX inhibitor project, primary screen (AID 1161). The settings on record: HEK293-NOX5, ionomycin, 45 min, higher = more signal.
Sequence of NADPH oxidase 5 (Homo sapiens) (Q96PH1 whole entry, looked up): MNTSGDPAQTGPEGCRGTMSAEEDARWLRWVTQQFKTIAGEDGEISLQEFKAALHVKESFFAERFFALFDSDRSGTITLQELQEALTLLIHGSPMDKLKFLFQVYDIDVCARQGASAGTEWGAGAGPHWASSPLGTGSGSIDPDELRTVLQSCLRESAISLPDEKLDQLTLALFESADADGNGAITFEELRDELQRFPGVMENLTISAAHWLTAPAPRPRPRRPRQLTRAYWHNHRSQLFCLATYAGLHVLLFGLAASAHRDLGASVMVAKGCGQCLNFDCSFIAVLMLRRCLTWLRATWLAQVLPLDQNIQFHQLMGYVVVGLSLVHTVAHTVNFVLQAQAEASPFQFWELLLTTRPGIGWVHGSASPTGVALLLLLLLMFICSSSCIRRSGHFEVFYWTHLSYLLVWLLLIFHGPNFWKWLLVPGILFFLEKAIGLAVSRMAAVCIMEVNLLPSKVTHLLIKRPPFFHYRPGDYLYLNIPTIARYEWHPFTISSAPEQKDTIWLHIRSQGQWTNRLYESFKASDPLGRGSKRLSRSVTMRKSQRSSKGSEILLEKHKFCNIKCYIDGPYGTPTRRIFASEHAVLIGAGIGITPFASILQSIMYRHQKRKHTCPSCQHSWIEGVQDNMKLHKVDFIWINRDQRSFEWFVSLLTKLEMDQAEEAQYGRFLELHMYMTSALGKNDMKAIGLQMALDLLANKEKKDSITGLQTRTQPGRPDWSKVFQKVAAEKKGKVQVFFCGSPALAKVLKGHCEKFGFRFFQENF
The nature of assay [11]: compound effects on lung adenocarcinoma cell viability – A549, calcein-AM fluorescence, 48 h, basal, profiling panel (AID 1162). Further: test concentration not given here. The settings on record: higher = more signal.
Assay [12] in a line: compound effects on differentiated 3T3-L1 adipocyte viability – cell-based, 3T3-L1 adipocytes, calcein-AM fluorescence, 48 h, basal, profiling panel (AID 1163). Further: test concentration not given here. As to conditions: 3T3-L1 adipocytes viability, higher = more signal.
The nature of assay [13]: compound effects on hepatocellular carcinoma cell viability – HepG2, calcein-AM fluorescence, 48 h, basal, profiling panel (AID 1164). Further: test concentration not given here. As to conditions: higher = more signal.
Assay [14] is described as follows: compound effects on multiple myeloma cell viability – MM1S, calcein-AM fluorescence, 48 h, basal, profiling panel (AID 1165).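 Further: viability of MM1S multiple myeloma cells under basal unstimulated conditions; test concentration not given here.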 The settings on record: higher = more signal.
Assay [15] is described as follows: calcein-AM signal in unstimulated myeloma cells – cell-based, calcein-AM fluorescence, 48 h, PK04 Diversity Set, profiling panel (AID 1166).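 Further: cells grown under basal conditions without added stimulus; test concentration not given here.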 The settings on record: RPMI8226 myeloma viability, higher = more signal.
Assay [16] is described as follows: JC-1 mitochondrial signal, unstimulated HepG2 cells – cell-based, JC-1 fluorescence, 24 h, 100 nL compound, profiling panel (AID 1167). Further: test concentration not given here. The settings on record: HepG2 mitochondrial potential, higher = more signal.
Assay [17] is described as follows: JC-1 mitochondrial signal, unstimulated adipocytes – cell-based, JC-1 fluorescence, 3T3-L1 adipocytes, 24 h, 100 nL compound, profiling panel (AID 1168). Further: test concentration not given here. As to conditions: JC-1 mitochondrial fluorescence, higher = more signal, called active from +8 up or from −8 down.
The nature of assay [18]: JC-1 mitochondrial signal, unstimulated myeloma cells – cell-based, JC-1 fluorescence, RPMI8226, 24 h, 100 nL compound, profiling panel (AID 1169). Further: test concentration not given here. As to conditions: JC-1 mitochondrial potential fluorescence, higher = more signal.
Assay [19] in a line: JC-1 mitochondrial signal, unstimulated MM1S myeloma – cell-based, JC-1 fluorescence, 24 h, 100 nL compound, profiling panel (AID 1170). Further: test concentration not given here. The settings on record: MM1S mitochondrial potential, higher = more signal.
A short description of assay [20]: resazurin metabolic signal in A549 cells – cell-based, resazurin fluorescence, 24 h, PK04 Diversity Set, profiling panel (AID 1171). Further: test concentration not given here. The settings on record: A549 viability, higher = more signal, called active from +8 up or from −8 down.

Sequence of NADPH oxidase 4 (Homo sapiens) (Q9NPH5 whole entry, looked up): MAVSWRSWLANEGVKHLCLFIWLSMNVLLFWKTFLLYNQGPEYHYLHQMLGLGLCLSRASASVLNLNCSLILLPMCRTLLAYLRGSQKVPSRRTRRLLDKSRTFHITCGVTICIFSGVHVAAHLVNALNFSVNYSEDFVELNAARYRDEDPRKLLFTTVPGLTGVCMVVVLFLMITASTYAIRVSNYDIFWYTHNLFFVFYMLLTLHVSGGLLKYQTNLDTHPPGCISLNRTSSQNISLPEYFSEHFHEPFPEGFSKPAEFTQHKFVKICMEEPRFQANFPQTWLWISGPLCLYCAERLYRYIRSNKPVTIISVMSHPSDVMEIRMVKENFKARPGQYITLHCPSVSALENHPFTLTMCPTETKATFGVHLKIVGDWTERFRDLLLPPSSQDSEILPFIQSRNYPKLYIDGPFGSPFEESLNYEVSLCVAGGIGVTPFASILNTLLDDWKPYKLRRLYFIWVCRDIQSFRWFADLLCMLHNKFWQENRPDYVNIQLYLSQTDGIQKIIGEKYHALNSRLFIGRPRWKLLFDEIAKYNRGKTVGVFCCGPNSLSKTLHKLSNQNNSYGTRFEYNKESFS

On to `C#CCCCON=C1[C@H]2CCn3c(=O)n(-c4ccccc4)c(=O)n3[C@H]2[C@H](O)[C@@H]2O[C@H]12`, for which the z-score in assay [1] was 0.555 (inactive); in assay [3], 0.116 (inactive); in assay [4], -1.22 (inactive); in [5], 0.43 (inactive); in assay [6], -2.27 (inactive); in assay [7], 3.11. The z-score was -0.858 (inactive) in [8]; 0.137 (inactive) in assay [9]; 0.607 in [10]; -0.212 in assay [11]; 0.356 in assay [12]; 1.09 in assay [13]. Also, the z-score in assay [14] was 0.0128; in assay [15], -0.352; in [16] it was 0.85; in [17] it was 0.182 (inactive); in [18] it was 1.03; in assay [19] it was -0.61. Further, the z-score in [20] is -1.39 (inactive). In assay [2], the composite z-score is -0.19.
Turning to `CC(C)=CCCC(C)=CCON=C1C[C@@H](O)[C@@H](O)[C@@H]2[C@@H]3C(=O)N(c4ccc(F)cc4F)C(=O)[C@@H]3CC[C@H]12`, the z-score in assay [1] was -0.061 (inactive); in [3], 13.7 (active); in assay [4], 0.545 (inactive); in assay [5] it was 2.8 (inactive); in [6], -0.87 (inactive); in assay [7] it was -0.0997. Also, the z-score is -0.0501 (inactive) in [8]; -1.83 (inactive) in assay [9]; -4.58 in assay [10]; -1.39 in assay [11]; 0.719 in [12]; 0.0201 in assay [13]. Also, the z-score in assay [14] was -3.06; in assay [15], 0.579; in [16], -2.26; in assay [17], 0.866 (inactive); in assay [18] it was -0.786; in [19], -1.55. In assay [20], the z-score is 0.619 (inactive). Besides, the composite z-score in [2] was 0.173.
Turning to `CCCNC(=O)OC[C@H]1O[C@H](c2ccccc2)C=C[C@@H]1Oc1ccc(OC)cc1`, the z-score in assay [1] is 0.604 (inactive); in [3], 0.906 (inactive); in [4] it was 0.141 (inactive); in assay [5], -0.353 (inactive); in [6], 0.0261 (inactive); in assay [7], 0.136. In addition, the z-score in [8] is 1.35 (inactive); in [9], -0.438 (inactive); in assay [10], -1.9; in assay [11], -0.365; in [12], 0.125; in assay [13], -0.138. Besides, the z-score in [14] was -0.543; in assay [15], -0.0859; in [16], -0.362; in assay [17], -0.307 (inactive); in [18], -0.215; in assay [19] it was 0.0375. The z-score in assay [20] was -0.745 (inactive). Moreover, the composite z-score in assay [2] is -0.092.
`COC(=O)C=CCCc1coc(C=CCNC(=O)OC)n1`: the z-score in assay [1] was -0.747 (inactive); in assay [3] it was 1.78 (inactive); in assay [4], 0.713 (inactive); in [5], 1.13 (inactive); in assay [6], 0.247 (inactive); in assay [7], 0.41. The z-score in assay [8] is 0.575 (inactive); in assay [9] it was 0.532 (inactive); in [10], 0.21; in assay [11], -0.538; in assay [12] it was 0.868; in assay [13], -0.586. In addition, the z-score is 0.585 in assay [14]; -2.19 in [15]; 0.0672 in assay [16]; -0.944 (inactive) in assay [17]; 0.073 in assay [18]; 0.681 in assay [19]. In assay [20], the z-score is -1.18 (inactive). This compound also came in with a composite z-score in assay [2] of 0.632.
In the case of `COc1cc(O)c(C(=O)C=Cc2ccc3c(c2)OCO3)c(OC)c1`, the z-score in assay [1] is -0.59 (inactive); in assay [3] it was 18.9 (active); in assay [4], 2.42 (inactive); in assay [5], 0.484 (inactive); in assay [6], 0.885 (inactive); in [7], -0.523. In addition, the z-score was 0.0679 (inactive) in assay [8]; 0.142 (inactive) in assay [9]; -0.0252 in assay [10]; -0.553 in [11]; 0.154 in assay [12]; -0.932 in assay [13]. Further, the z-score was -1.62 in assay [14]; -1.36 in [15]; -0.591 in assay [16]; -0.646 (inactive) in [17]; -0.23 in assay [18]; -0.533 in assay [19]. In addition, in assay [20], the z-score is 0.0731 (inactive). This compound displayed a composite z-score in assay [2] of 0.0056.

The values above are taken from PubChem BioAssay.
